Experimental data as given in the supplement of paper PMC6555819.

Each sequence was assayed on RXRa DBDmut IVT, anti-RXR (DBD mutation: RXRa K156A/R161A, NR concentration 90 nM) (assay: PBM binding z-score (relative to random genomic background probes); higher = stronger binding; sequences stand for … in GC…GCGATTGACAGCGTAGAATGAAGG).
How it was run: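 Random background probes are the reference for binding z-scores. These scores derive from regression-normalized fluorescence on custom Agilent 4×180K protein-binding microarrays incubated 1 h with ligand-free nuclear receptor dimers. Binding was detected with antibodies against each partner (one per run).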

Row | Sequence | PBM binding z-score
1 | ATCGAAAGGTCGTGTGGTGAGTATACAGAAAGGC | 2.19
2 | CGTCCAAGGTCATCGGAGGTCAGTGAAGACAGAT | 4.24
3 | CCATACAGGTGAGAAGGTAACTCAGCCTCGATTA | 0.319
4 | ATCGAAAGGTCGACGAGGTGAGTCTACACCGTTT | 1.04
5 | CCTCGAAGGACAGAAGGTCAGAGCTGTCCGCTTT | 0.128
6 | CCTATTAGTTGACCGTAAGGGCAACCGAAGCTCG | 0.339
7 | TAGCCTAGGTCATGCAGGGGCCAGTATAGAAAGC | 0.31
8 | CCTACTCGGCCATTCAGAGGTCATTGATCATATG | 2
9 | CCTCGGAGGACAGAAGGTCAGAGCTGTCCGCTTT | 0.0371
10 | GCGACTGGTGCAAAGCAGGTTACCATAAGGTTGG | -0.409
11 | CGTCCAAGGTCAGAGAGGTCAATGAATGCCGAGT | 3.55
12 | CCTATTAGTTGACCATAAGGGCTACCGAAGCTCG | 0.659
13 | CAAACTAGGGCACAGAGGTCAAAGTCCGTGCGTA | 2.66
14 | TAGCCCAGGTCATGCGGGCCAGTATAGTGTCGGC | 1.22
15 | CCGAGTTGGTTATGGGGCATTCAGGCAACGGTGA | 1.14
16 | GCTACAGGGTCAAGGCCAGAGTACGCGTATTGAT | 3
17 | CCTACTGGGCCATCATGTCATTGATATCAACGTT | -0.152
18 | TCATATAGGTAAGACAGGTGAAAGTCGGCATCTA | 1.36
19 | CCTAGTTGGTGAAGGTCACACACGCTATAGGTAC | 1.36
20 | ATCTCTAGGTAAACATAGTTCAGTGAATGCAAAT | -0.105

Row | Sequence | PBM binding z-score
21 | TCATATAGGTAATTCAGGTGAAAGTCGGCATCTA | 1.73
22 | CCTAGCTGGCCAGGGTCACTCAAGCATTTCGCTT | 0.326
23 | TCATATAGGTAGAGGTGAAAGTCGAACGATATGA | 0.392
24 | TCGAGTAGGTTAGGAGCATTCAGAATGGCGTCGA | -0.149
25 | ACTTACGGGGCAACGAGGTTATAGCACGCGTATA | 1.63
26 | AGAATGAGGTTATTAAGATCTGGGAATTGCGGTC | 2.16
27 | CCTGCTAGGCCAATGGTCAGCTAAAGCAGCTCGC | -0.154
28 | CGTCCAAGGTCAAAGGAGGTCAGTGAAGACAGAT | 3.52
29 | CGAACTAGGTCAGAACAGGACAGTGAGGGATGAT | 0.709
30 | TCATATAGGTAAGGGTGAAAGTCGAACGATATGA | 0.475
31 | CAAACTAGGTTACGAAAGGTCAAAGTCGAATGAC | 1.6
32 | TCTAATAGTTGAAGGGCAACCGACGAGTCCGTTT | 1.7
33 | GCTGCTAGGTCAGGTAGGTCAGCTAACGGGTACG | 0.899
34 | CCTTACGGGTCACTTCAGGTTATAGCATCGGAGT | 1.67
35 | CCGACTGGGGCAAAGGTTACCATACTCAGTACGA | 0.712
36 | GATACAGGGTTAGCTAGAGGCCAGAGTATGGAAA | -0.477
37 | GCGACTGGGGCAAAGCAGGTTACCTTAAGGTTGG | -0.0758
38 | GCGACTGGGGCATCAGCAGGTTACCATCACTTAA | -0.0239
39 | AGAATGAGGTTATTAGGATCAGGGAATTGCGGTC | 2.16
40 | ATACCATGGTGATCGTGAGGTCGTTGATACTAAC | 0.547
